This is one part of a sample in which hits are shown more often than they occur.
CBX7 inh: CBX7 chromodomain binding inhibitors, primary screen, biochemical, AlphaScreen; Chromobox protein homolog 7 (Homo sapiens), O95931; AlphaScreen His6-CBX7 / biotin-H3K27me3 peptide binding; hits give low values; normalised signal (fraction of DMSO) (test concentration not listed); actives 1.1% (n = 66,000); AID 1224903, 2016; in the data active = normalised signal below about 0.5
Target sequence (O95931 whole entry, looked up): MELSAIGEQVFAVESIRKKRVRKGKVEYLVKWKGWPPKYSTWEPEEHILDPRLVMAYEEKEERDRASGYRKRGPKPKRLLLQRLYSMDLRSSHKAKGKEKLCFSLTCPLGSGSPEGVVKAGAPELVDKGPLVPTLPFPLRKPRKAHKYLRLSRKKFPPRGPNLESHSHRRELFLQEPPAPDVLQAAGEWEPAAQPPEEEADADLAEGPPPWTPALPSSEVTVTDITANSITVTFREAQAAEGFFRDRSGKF
A number is an active result; ! = not confirmed by another sample.

CCOc1ccc(S(=O)(=O)NCCc2c(C)[nH]c3ccc(C)cc23)cc1 was read as CBX7 inh inactive.
`O=C(NC1(C(=O)Nc2cccc(Cl)c2)CCCCC1)c1ccccc1F` gave CBX7 inh inactive.
For CCCCN(CC)S(=O)(=O)c1ccc(C(=O)Nc2nnc(CC)o2)cc1 the results were CBX7 inh 0.0788.
For CC1CCCCC1NC(=O)c1cc(Nc2cccc(C(F)(F)F)c2)nc2ccccc12 (stereo unspecified) the results were CBX7 inh inactive.
O=C(CCCN1C(=O)c2cccnc2C1=O)Nc1ccc(Cl)c(C(F)(F)F)c1 was read as CBX7 inh inactive.
For COc1ccccc1C(CCNCc1ccc(OC(C)C)cc1)c1ccc2c(c1)OCO2 (stereo unspecified) the results were CBX7 inh 0.169.
CC(C)n1cnc2cc(NCc3ccc(Br)cc3)ccc21 was read as CBX7 inh 0.378.
For O=C(Cc1ccccc1)Nc1c2c(nc3ccccc13)CCC2 the results were CBX7 inh inactive.
`COc1ccccc1CNc1ccc2c(c1)nc(C)n2C` gave CBX7 inh inactive.
COc1ccc(N2CCN(C(c3cccs3)C(C)NS(=O)(=O)c3ccc(F)cc3)CC2)cc1 (stereo unspecified) was read as CBX7 inh 0.489.
Screening COc1cccc(-c2nnc(NC(=O)c3ccc(S(=O)(=O)N4CCOCC4)cc3)o2)c1 returned CBX7 inh inactive.
`COc1ccccc1CNC(=O)c1ccc2c(c1)ncn2-c1ccc(C)c(Cl)c1` gave CBX7 inh inactive.
`COc1cc(/C=C/c2cc(C(F)(F)F)[nH]c(=O)n2)ccc1OCc1ccccc1F` gave CBX7 inh inactive.
For COc1ccc(C)cc1S(=O)(=O)NCCc1c(C)[nH]c2ccc(C)cc12 the results were CBX7 inh 0.404.
`COc1ccccc1NC(=O)Nc1nnc(N2CCCCC2C)s1` (stereo unspecified) gave CBX7 inh inactive.
COc1ccccc1-c1nnc(NC(=O)c2ccc(S(=O)(=O)N(C)Cc3ccccc3)cc2)o1 was read as CBX7 inh 0.00085.
Screening CCC(=O)Nc1nc(C)c(-c2csc(Nc3ccc(C(=O)O)cc3)n2)s1 returned CBX7 inh 0.088!.
CCOc1ccc(-c2cc(C(=O)NCc3ccccc3OCC)c3ccccc3n2)cc1 was read as CBX7 inh inactive.
Screening CCCOc1ccc(C(C)(O)CN2CCOCC2)cc1 (stereo unspecified) returned CBX7 inh inactive.
`CCOC(=O)C1CCN(c2c(NCCCN3CCC(C)CC3)c(=O)c2=O)CC1` gave CBX7 inh inactive.
Screening CSCCC(Nc1ncnc2ccccc12)C(=O)O (stereo unspecified) returned CBX7 inh inactive.
Screening O=C(CSc1nccn1-c1ccc(Cl)cc1)Nc1cccc(F)c1 returned CBX7 inh inactive.
C=CCN(CC=C)S(=O)(=O)c1ccc(C(=O)Nc2nnc(-c3cc(OC)cc(OC)c3)o2)cc1 was read as CBX7 inh inactive.
NC(=O)c1oc2ccccc2c1NC(=O)c1ccc(S(=O)(=O)N2CCc3ccccc32)cc1 was read as CBX7 inh inactive.
Screening CCCCn1cnc2cc(NCc3ccc(OCC)cc3)ccc21 returned CBX7 inh inactive.
For Cc1nnc(NC(=O)c2ccc(S(=O)(=O)N(C)c3ccccc3)cc2)o1 the results were CBX7 inh inactive.
COc1ccc(CNc2ccc3c(c2)nc(C)n3Cc2ccccc2)cc1OC was read as CBX7 inh 0.4.
Screening Cc1c(C)n(CC(O)CNC2CCCCC2)c2ccccc12 (stereo unspecified) returned CBX7 inh inactive.
COc1ccc(NC2c3ccccc3C(=O)N2Cc2ccccc2Cl)cc1 (stereo unspecified) was read as CBX7 inh inactive.
O=C(Nc1nc(-c2nc3ccccc3s2)cs1)c1ccc(S(=O)(=O)N2CCCCCC2)cc1 was read as CBX7 inh inactive.
NC(=O)C1(N2CCCCC2)CCN(c2nc(-c3ccc(F)cc3)cs2)CC1 was read as CBX7 inh inactive.
`N#Cc1nc(COc2ccccc2F)oc1N1CCCCCC1` gave CBX7 inh inactive.
For COc1cccc(-c2nn(C)c3sc(C(=O)Nc4ccccc4C)cc23)c1 the results were CBX7 inh inactive.
Screening COc1ccc(OC)c(Nc2nc(-c3ccccn3)cs2)c1 returned CBX7 inh 0.384.
CCOc1ccc2nc(N3CCC(C(=O)NCCC(C)C)CC3)sc2c1 was read as CBX7 inh inactive.
`O=C(CCc1nc(-c2ccccc2F)no1)NCc1ccccn1` gave CBX7 inh inactive.
`Cc1cc(C)cc(NC(=O)CSc2nccn2-c2ccc(Cl)cc2)c1` gave CBX7 inh 0.424.
For Cc1cccc(C)c1OCC(=O)Nc1nc(-c2ccccc2)cs1 the results were CBX7 inh inactive.
Screening Oc1cccc(Nc2nnc(-c3ccc(Cl)cc3)c3ccccc23)c1 returned CBX7 inh inactive.
Screening O=C(NC1CCCC1)C1c2cccn2CC(=O)N1CCc1ccc(Cl)cc1 (stereo unspecified) returned CBX7 inh inactive.
Screening CCOc1ccc2nc(N3CCCC(C(=O)N4CCN(CC)CC4)C3)sc2c1 (stereo unspecified) returned CBX7 inh 0.434.
For O=C(NC1CCCCCC1)c1ccc2c(c1)ncn2-c1ccc(F)cc1F the results were CBX7 inh inactive.
`CCOc1ccc(C(=O)Nc2c(C(=O)c3ccc(C)cc3)oc3ccccc23)cc1` gave CBX7 inh inactive.
For Cc1ccc(Oc2nc(-c3ccncc3)nc3ccccc23)cc1 the results were CBX7 inh inactive.
Screening Nc1c2c(nc3sc4c(c13)CCCCC4)CCCCC2 returned CBX7 inh inactive.
For c1cnc2nc(-c3ccsc3)c(NC3CCCC3)n2c1 the results were CBX7 inh inactive.
`Cc1ccc(-c2nc(Nc3ccc(C)cc3Br)c3ccccc3n2)cc1` gave CBX7 inh inactive.
Screening CCOc1ccc(-c2nnc(Nc3ccc(O)cc3)c3ccccc23)cc1 returned CBX7 inh inactive.
For CCOc1ccc(-c2nnc(OC)c3ccccc23)cc1 the results were CBX7 inh inactive.
For Cc1ccc(NC2c3ncccc3C(=O)N2Cc2ccc(F)cc2)cc1 (stereo unspecified) the results were CBX7 inh 0.44.
For Brc1ccc2nc(-c3ccccn3)c(Nc3ccccc3)n2c1 the results were CBX7 inh inactive.
COc1cc(C)c(S(=O)(=O)NCCc2c(C)[nH]c3ccc(F)cc23)cc1C was read as CBX7 inh inactive.
CC(=O)OCCCNc1nc(-c2ccc(Cl)cc2)nc2ccccc12 was read as CBX7 inh inactive.
Cc1ccc(C)c(Cn2c(C3CC(=O)N(c4ccccc4)C3)nc3ccccc32)c1 (stereo unspecified) was read as CBX7 inh inactive.
`Cc1nnc(NCc2nc3ccccc3[nH]2)c2ccccc12` gave CBX7 inh inactive.
For Clc1ccc2nc(-c3ccccn3)c(Nc3ccc4c(c3)OCCO4)n2c1 the results were CBX7 inh 0.152.
`O=C1CN(C(=O)COc2ccccc2)C(c2ccccc2)c2cc(Cl)ccc2N1` (stereo unspecified) gave CBX7 inh inactive.
`c1ccc(-c2csc(Nc3cccc4ccccc34)n2)cc1` gave CBX7 inh inactive.
Screening COc1ccc(-c2csc(NC(=O)c3cccc4ccccc34)n2)cc1OC returned CBX7 inh inactive.

Assay outcomes: PubChem, Bradner/Qi Labs at DFCI
